Experimental data as given in PubChem BioAssay (Tox21).
Inconclusive results are not listed. Active and inactive are the calls of the source. Unless noted, calls follow the shape of the dose curve; as a rule, active = well fitted curve in the direction sought with a large enough effect in the repeat runs; inconclusive = weak or mixed curves; inactive = no such curve, though single readings can be large; an effect the other way counts as inactive or inconclusive.

What was measured:
[1] = qHTS assay to test for compound auto fluorescence at 590 nm (red) in HepG2 cells (AID 720674)
Procedure, shortened: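 Red autofluorescence (Ex/Em 540/590 nm, Rose Bengal sodium equivalents) was measured in HepG2 cells, 2,000 per well in MEM plus 10% FBS, plated overnight at 37 C. Readings were taken 1 hr after adding 23 nL compound or DMSO, at 37 C and 5% CO2.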

[2] = qHTS assay to test for compound auto fluorescence at 535 nm (green) in HepG2 cells (AID 720675)
[3] = qHTS assay to test for compound auto fluorescence at 590 nm (red) in HEK293 cells (AID 720679)
Procedure, shortened: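 Plates of HEK293 cells (10% dialyzed FBS) are treated with 23 nL compound or DMSO vehicle after a 4-5 hr attachment period, incubated overnight at 37C, and read for red fluorescence at 540/590nm.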

[4] = qHTS assay to test for compound auto fluorescence at 460 nm (blue) in HEK293 cell free culture (AID 720681)
Procedure, shortened: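 Blue fluorescence (Ex 405/Em 460 nm, triamterene-equivalent) was read immediately after pin transfer of compound or DMSO into medium (DMEM, 10% FBS) without cells.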

[5] = qHTS assay to test for compound auto fluorescence at 535 nm (green) in HEK293 cell free culture (AID 720682)
Procedure, shortened: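 Using fluorescein as calibrant, autofluorescence was quantified at 485/535 nm in cell-free DMEM containing 10% FBS after pintool addition of compound or vehicle.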

[6] = qHTS assay to test for compound auto fluorescence at 590 nm (red) in HepG2 cell free culture (AID 720684)
Procedure, shortened: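 No cells present: MEM + 10% FBS only. Compound pinned in, red label read (540/590 nm). Activity = fluorescence equivalent to Rose Bengal sodium.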

[7] = qHTS assay to test for compound auto fluorescence at 460 nm (blue) in HepG2 cell free culture (AID 720685)
Procedure, shortened: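 Cell-free plates of MEM plus 10% FBS received 23 nL compound or DMSO vehicle; blue-channel (405/460 nm) intensity scored against triamterene as reference fluorophore.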

[8] = qHTS assay to test for compound auto fluorescence at 535 nm (green) in HepG2 cell free culture (AID 720686)
[9] = qHTS assay to test for compound auto fluorescence at 460 nm (blue) in HepG2 cells (AID 720687)
Procedure, shortened: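 Blue-channel autofluorescence (Ex/Em 405/460 nm, triamterene-equivalent) was measured after 1 hr compound exposure at 37 C, 5% CO2. Cells were HepG2, plated overnight at 37 C in MEM plus 10% FBS.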

[10] = target: Aromatase (Homo sapiens) (UniProt P11511); test: qHTS assay to identify aromatase inhibitors (AID 743083); also: nearly all actives have a fitted effect of over 55% in size; also: potency is read from the fitted curve at half-maximal effect
Chain of Aromatase (Homo sapiens) (P11511 whole entry, looked up): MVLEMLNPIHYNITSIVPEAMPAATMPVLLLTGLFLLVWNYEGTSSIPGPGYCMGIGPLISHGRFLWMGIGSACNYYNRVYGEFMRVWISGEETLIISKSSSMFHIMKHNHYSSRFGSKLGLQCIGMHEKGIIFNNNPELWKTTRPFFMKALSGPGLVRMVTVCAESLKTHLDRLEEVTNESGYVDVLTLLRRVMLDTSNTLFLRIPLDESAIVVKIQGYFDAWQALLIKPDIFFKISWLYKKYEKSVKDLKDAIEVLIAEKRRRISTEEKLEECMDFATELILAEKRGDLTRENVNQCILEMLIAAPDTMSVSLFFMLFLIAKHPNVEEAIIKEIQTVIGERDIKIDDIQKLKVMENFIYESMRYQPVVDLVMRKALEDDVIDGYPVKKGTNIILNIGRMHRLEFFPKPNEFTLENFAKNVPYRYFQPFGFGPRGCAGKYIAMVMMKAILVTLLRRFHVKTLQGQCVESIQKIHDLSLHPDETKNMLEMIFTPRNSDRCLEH

[11] = target: Aryl hydrocarbon receptor (Homo sapiens) (UniProt P35869); test: qHTS assay to identify small molecule that activate the aryl hydrocarbon receptor (AhR) signaling pathway (AID 743085); also: nearly all actives have a fitted effect of over 15% in size; also: potency is read from the fitted curve at half-maximal effect;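 as to activation: HG2L7.5c1 human HepG2 liver cells with stably integrated DRE-driven firefly reporter; series mostly up to about 70 µM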
Chain of Aryl hydrocarbon receptor (Homo sapiens) (P35869 whole entry, looked up): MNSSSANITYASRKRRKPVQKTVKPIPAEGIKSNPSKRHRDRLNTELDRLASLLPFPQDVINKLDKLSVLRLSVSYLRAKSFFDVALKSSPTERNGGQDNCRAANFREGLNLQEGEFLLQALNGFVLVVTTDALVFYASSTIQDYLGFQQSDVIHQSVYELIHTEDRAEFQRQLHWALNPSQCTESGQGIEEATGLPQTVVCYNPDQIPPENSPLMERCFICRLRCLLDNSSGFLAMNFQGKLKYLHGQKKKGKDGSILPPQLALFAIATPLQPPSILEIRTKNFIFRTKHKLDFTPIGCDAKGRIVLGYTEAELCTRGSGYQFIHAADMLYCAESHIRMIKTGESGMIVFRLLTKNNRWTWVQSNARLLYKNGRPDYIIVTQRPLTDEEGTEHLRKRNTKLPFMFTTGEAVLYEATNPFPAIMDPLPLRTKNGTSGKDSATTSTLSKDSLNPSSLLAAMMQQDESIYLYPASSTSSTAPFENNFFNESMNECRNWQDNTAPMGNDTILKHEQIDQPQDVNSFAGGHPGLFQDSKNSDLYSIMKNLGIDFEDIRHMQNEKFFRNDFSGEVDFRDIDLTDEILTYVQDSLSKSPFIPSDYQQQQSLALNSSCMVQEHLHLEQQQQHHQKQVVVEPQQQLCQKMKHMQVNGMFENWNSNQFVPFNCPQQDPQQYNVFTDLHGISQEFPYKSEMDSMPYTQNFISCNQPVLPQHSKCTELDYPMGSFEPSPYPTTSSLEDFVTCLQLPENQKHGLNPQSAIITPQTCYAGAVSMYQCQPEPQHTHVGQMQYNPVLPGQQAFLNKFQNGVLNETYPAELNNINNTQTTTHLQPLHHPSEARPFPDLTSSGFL
Procedure, shortened: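 Measured in HG2L7.5c1 cells: CellTiter-Fluor signal (30 min incubation, 37C) for viability, then luciferase luminescence (30 min, room temperature). Compound contact time was 24 h at 37C, following a 5 h pre-incubation.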

[12] = qHTS assay for small molecules that induce genotoxicity in human embryonic kidney cells expressing luciferase-tagged ATAD5 (AID 651632); also: nearly all actives have a fitted effect of over 15% in size
Procedure, shortened: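 Cells were seeded at 2,000 per well, dosed with compound, and incubated 16 hr at 37C in 5% CO2. Luciferase activity was then quantified after a 30 min room-temperature incubation with Amplite.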

[13] = qHTS assay for small molecules that induce genotoxicity in human embryonic kidney cells expressing luciferase-tagged ATAD5 - cell viability (AID 651634; calls by dose curve; also: nearly all actives have a fitted effect of over 25% in size)
Procedure, shortened: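 Cells (HEK293T, luciferase-tagged ATAD5) are seeded at 2,000 per well, dosed with compound or DMSO vehicle, and incubated 15.5 hr at 37C and 5% CO2. CellTiter-Fluor is added for 30 min before fluorescence is measured.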

[14] = qHTS assay to identify small molecule antagonists of the estrogen receptor alpha (ER-alpha) signaling pathway - cell viability counter screen (AID 743074; calls by dose curve;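 also: HEK293 cells carrying ER-alpha-UAS-bla reporter stimulated with 17beta-estradiol; nearly all actives have a fitted effect of over 45% in size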; also: potency is read from the fitted curve at half-maximal effect)
[15] = qHTS assay to identify small molecule antagonists of the estrogen receptor alpha (ER-alpha) signaling pathway using the BG1 cell line - cell viability counter screen (AID 743081);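 also: compound given together with 17beta-estradiol as the ER stimulus; nearly all actives have a fitted effect of over 45% in size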; also: potency is read from the fitted curve at half-maximal effect
[16] = qHTS assay to identify aromatase inhibitors - cell viability counter screen (AID 743084);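 also: cells stimulated with testosterone during compound exposure; nearly all actives have a fitted effect of over 55% in size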
[17] = qHTS assay to identify small molecule that activate the aryl hydrocarbon receptor (AhR) signaling pathway - cell viability counter screen (AID 743086);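 also: HepG2 liver cells carrying the AhR DRE luciferase reporter; series mostly up to about 70 µM; nearly all actives have a fitted effect of over 45% in size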
Procedure, shortened: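 Cytotoxicity counter screen: CellTiter-Fluor signal (30 min, 37 C) in 4000 HepG2 cells/well carrying the DRE-luciferase reporter, following 24 h compound exposure at 37 C.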

[18] = target: Nuclear receptor subfamily 1 group I member 2 (Homo sapiens) (UniProt O75469); test: CYP3A4 induction through human pregnane X receptor (PXR) by small molecules, qHTS assay (AID 1346984); also: nearly all actives have a fitted effect of over 40% in size; also: potency is read from the fitted curve at half-maximal effect
Procedure, shortened: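 Quantitative HTS in DPX-2 cells, i.e. HepG2 transfected with PXR response element and CYP3A4-promoter luciferase. Compounds in DMSO incubated 24hr at 37C; then P450-Glo CYP3A4 substrate, 3uM final, 3hr; One-Glo luminescence.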

[19] = qHTS assay to identify small molecule phospholipidosis (PLD) inducers (AID 1259344; active = well fitted curve in the direction sought with a large enough effect; an effect the other way counts as inactive or inconclusive)
Procedure, shortened: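 Accumulated phospholipid, stained red by LipidTOX during 24 h compound treatment of HepG2 cells at 37 C, is quantified from images as pit number and intensity, normalised per cell using Hoechst-stained nuclei.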

[20] = target: Nuclear receptor subfamily 1 group I member 2 (Rattus norvegicus) (UniProt Q9R1A7); test: Rat pregnane X receptor (rPXR) activation by small molecules, qHTS assay (AID 1346983); conditions: rPXR luciferase reporter cells, One-Glo luminescence, 24 h; max activation: active compounds read high; also: nearly all actives have a fitted effect of over 20% in size
Chain of Nuclear receptor subfamily 1 group I member 2 (Rattus norvegicus) (Q9R1A7 whole entry, looked up): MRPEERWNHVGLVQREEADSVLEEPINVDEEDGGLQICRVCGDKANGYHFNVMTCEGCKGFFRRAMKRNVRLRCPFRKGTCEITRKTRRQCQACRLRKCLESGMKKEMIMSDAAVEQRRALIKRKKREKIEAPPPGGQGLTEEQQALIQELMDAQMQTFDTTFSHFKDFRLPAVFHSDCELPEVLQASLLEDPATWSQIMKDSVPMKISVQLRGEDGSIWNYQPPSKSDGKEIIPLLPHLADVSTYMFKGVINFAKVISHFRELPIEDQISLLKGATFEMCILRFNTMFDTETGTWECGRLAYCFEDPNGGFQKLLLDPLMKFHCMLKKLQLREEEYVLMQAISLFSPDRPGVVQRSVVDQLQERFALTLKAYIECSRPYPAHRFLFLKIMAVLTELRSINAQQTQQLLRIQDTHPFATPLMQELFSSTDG
Procedure, shortened: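 Luminescent readout (One-Glo luciferase, 30 min room temperature) followed 24 hr compound treatment at 37 C of rPXR cells plated 2,000 per well and preincubated 5hr; qHTS format with compounds delivered in DMSO.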
% is scaled to controls: 0 for no effect and ±100 for the full control effect.

Cc1ccc(O)cc1C
inactive: outcome [1] | Potency [2] | outcome [3] | Potency [4] | Potency [5] | outcome [6] | Potency [7] | Potency [8] | Potency [9] | Potency [10]

Cc1cc([N+](=O)[O-])ccc1N
inactive: Potency [10] | Potency [11]

Cc1cccc(C)c1
inactive: Potency [10] | Potency [11]

c1ccc2c(c1)ccc1ncccc12
inactive: Potency [10] | Potency [11]

CN[C@@H]1C[C@@H](c2ccc(Cl)c(Cl)c2)c2ccccc21
inactive: Potency [12] | Potency [13] | outcome [1] | Potency [2] | outcome [3] | Potency [4] | Potency [5] | outcome [6] | Potency [7] | Potency [8] | Potency [9] | Potency [14] | Potency [15] | Potency [16] | Potency [17]
active: Potency [11] 29.8 µM | Potency [18] 28.2 µM

N#CC1(O)CCCCC1
inactive: Potency [10]

CNc1ccccc1
inactive: Potency [11]

O=C(O)/C=C/C(=O)O
inactive: Potency [12] | Potency [13] | Potency [2] | outcome [3] | Potency [4] | Potency [5] | outcome [6] | Potency [7] | Potency [8] | Potency [9] | Potency [14] | Potency [15] | Potency [17]

Nc1ccc(N)c2ccccc12
active: Potency [10] 3.06 µM | Potency [11] 0.968 µM

O=P(OC(CCl)CCl)(OC(CCl)CCl)OC(CCl)CCl
inactive: Potency [11]

Cc1ccc([N+](=O)[O-])c(C)c1
inactive: Potency [10] | Potency [11]

ClC(Cl)(Cl)c1ccc(C(Cl)(Cl)Cl)cc1
inactive: Potency [10] | Potency [11]

O=C1OC(=O)c2c(Br)c(Br)c(Br)c(Br)c21
inactive: Potency [10] | Potency [11]

O=[N+]([O-])c1ccccc1Cl
inactive: outcome [1] | Potency [2] | outcome [3] | Potency [4] | Potency [5] | outcome [6] | Potency [7] | Potency [8] | Potency [9] | Potency [10] | Potency [11]

Clc1nc(Cl)c(Cl)c(Cl)c1Cl
inactive: Potency [10]

N#CCCNCCC#N
inactive: Potency [10] | Potency [11]

CCCCCCCCCc1ccc(OCCOCCO)cc1
active: Potency [10] 21.1 µM
inactive: Potency [11]

NC(=Nc1ccccc1)Nc1ccccc1
active: Potency [10] 23.7 µM

O=C(O)/C=C\C(=O)O
inactive: Potency [12] | Potency [13] | outcome [1] | Potency [2] | outcome [3] | Potency [4] | Potency [5] | outcome [6] | Potency [7] | Potency [8] | Potency [9] | Potency [14] | Potency [15] | Potency [17] | Potency [19]

Cc1ccc2ccccc2c1C
inactive: Potency [2] | outcome [3] | Potency [4] | Potency [5] | outcome [6] | Potency [7] | Potency [8] | Potency [9]

CC(C)(C)c1ccc(O)cc1
inactive: outcome [1] | Potency [2] | outcome [3] | Potency [4] | Potency [5] | outcome [6] | Potency [7] | Potency [8] | Potency [9] | Potency [19]

CC[N+](C)(CC)CCOC(=O)C(O)(c1ccccc1)c1ccccc1
inactive: Potency [12] | Potency [13] | outcome [1] | Potency [2] | outcome [3] | Potency [4] | Potency [5] | outcome [6] | Potency [7] | Potency [8] | Potency [9] | Potency [14] | Potency [15] | Potency [10] | Potency [16] | Potency [11] | Potency [17] | Potency [19] | max activation [20] -2.16% | Potency [18]

COC(COC(N)=O)C1=C(N2CC2)C(=O)C(C)=C(N2CC2)C1=O (centres undefined)
active: Potency [14] 13.4 µM | Potency [15] 6.68 µM | Potency [10] 21.1 µM | Potency [11] 29.8 µM
inactive: Potency [12] | Potency [13] | outcome [1] | Potency [2] | outcome [3] | Potency [4] | Potency [5] | outcome [6] | Potency [7] | Potency [8] | Potency [9] | Potency [19] | max activation [20] -20.2% | Potency [18]

C#CC(C)(O)CC (centres undefined)
inactive: Potency [12] | Potency [13] | Potency [2] | outcome [3] | Potency [4] | Potency [5] | outcome [6] | Potency [7] | Potency [8] | Potency [9] | Potency [14] | Potency [15] | Potency [10] | Potency [16] | Potency [17] | Potency [19] | max activation [20] -2.56% | Potency [18]

C[C@@H](CO)NC(=O)[C@@H]1C=C2c3cccc4[nH]cc(c34)C[C@H]2N(C)C1
inactive: Potency [12] | Potency [13] | Potency [2] | outcome [3] | Potency [4] | Potency [5] | outcome [6] | Potency [7] | Potency [8] | Potency [9] | Potency [14] | Potency [15] | Potency [10] | Potency [16] | Potency [11] | Potency [19] | max activation [20] -0.825% | Potency [18]

CC(=O)O[C@H]1CC[C@H]2[C@@H]3CCC4=CC(=O)CCC4=C3C=C[C@]12C
inactive: Potency [12] | Potency [13] | outcome [1] | Potency [2] | outcome [3] | Potency [4] | Potency [5] | outcome [6] | Potency [7] | Potency [8] | Potency [9] | Potency [15] | Potency [10] | Potency [16] | Potency [11] | Potency [17] | Potency [19] | max activation [20] -1.98% | Potency [18]

c1cc2c(c(NC3=NCCN3)c1)CCCC2
inactive: Potency [12] | Potency [13] | outcome [1] | Potency [2] | outcome [3] | Potency [4] | Potency [5] | outcome [6] | Potency [7] | Potency [8] | Potency [9] | Potency [14] | Potency [15] | Potency [10] | Potency [16] | Potency [17] | Potency [19] | max activation [20] -5.45% | Potency [18]
